A selection: hits, their analogues and other compounds. The true share with any hit is near 7.8%.
Lassa entry inh – qHTS for Inhibitors of binding or entry into cells for Lassa Virus | Lassa virus pseudotype entry inhibition, cell reporter | Potency, µM (doses to about 37.9 µM), for the others: top-dose activity change, negative = inhibition, actives largely listed as inhibitors | actives 1.2% (n = 300,000); calls by dose curve; tested in HEK293 cells; further: potency means the concentration at half of the fitted maximal effect; nearly all actives have a fitted effect of over 50% in size
Marburg entry inh – qHTS for inhibitors of binding or entry into cells for Marburg Virus; Marburg virus pseudotyped entry inhibition, cell reporter; Potency, µM (top dose mostly 37.8 µM), for the others: at the top dose activity change, negative = inhibition, usual class: inhibitors; actives 1.8% (n = 300,000); calls by dose curve; tested in HEK293 cells; further: potency means the concentration at half of the fitted maximal effect
VACV Venus inh – qHTS for Stage-Specific Inhibitors of Vaccinia Orthopoxvirus: Venus Reporter Primary qHTS; Vaccinia virus Venus reporter expression, fluorescence; Potency, µM (series often up to 36.5 µM), for the others: at the highest dose activity change, negative = inhibition, most hits filed as inhibitors; AID 720580, 2013; actives 0.46% (n = 330,000); calls by dose curve; tested in A549 cells; further: potency means the concentration at half of the fitted maximal effect; nearly all actives have a fitted effect of over 30% in size
HCV inh – qHTS Assay for Inhibitors of Hepatitis C Virus (HCV); AID 651820, 2012; Huh7.5.1 HCVcc-Cre infection, luciferase reporter, 44 h; actives 3.4% (n = 340,000); Potency, µM (top dose mostly 41.8 µM), for inactives: at the top dose activity change, negative = inhibition, hits mostly inhibitors; active means well fitted inhibition curve with a large enough effect; inconclusive means small, poorly fitted or top-dose-only effect, or another doubt; inactive means no such curve, though single readings can be large or run the other way; further: potency means the concentration at half of the fitted maximal effect
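Reporter virus HCVcc-Cre (~0.5 moi) infects cells exposed to compound; seeding density 1,000 cells/well with 4 h settling beforehand. Luminescence, 15 sec read, taken 44 h post-infection following a 15 min RT substrate incubation.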
Vaccinia mCherry – qHTS for Stage-Specific Inhibitors of Vaccinia Orthopoxvirus: mCherry Reporter Primary qHTS. Vaccinia virus mCherry reporter infection, fluorescence. Potency, µM (top dose mostly 36.5 µM), inactives show at the highest dose activity change, negative = inhibition, most hits filed as inhibitors. actives 0.63% (n = 310,000). AID 720579, 2013; calls by dose curve; tested in A549 cells; further: potency means the concentration at half of the fitted maximal effect; nearly all actives have a fitted effect of over 35% in size
HCMV inh – qHTS Assay for inhibitors of the human cytomegalovirus (HCMV). HFF cells, HCMV-luciferase reporter, 72 h; active compounds read low. activity change, negative = inhibition, % at 57.5 µM. actives 4.5% (n = 410,000). AID 1259415, 2018; in the data active means activity change below about -60%; inconclusive means no clear call, values can overlap the other calls; inactive means above about -39%
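Human foreskin fibroblasts infected with luciferase-reporter HCMV at MOI 1 PFU/cell, compounds at two doses. Luciferase measured 72 h post infection; normalized to buffer-only basal and Salinomycin (10uM) controls.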
Active calls of the source: *; i = inactive; u = inconclusive; x = not tested or not shown; + = active, no number; [ ] = another dose, or the depositor's remark. On the % scale 0 is the no-effect control and ±100 the full control effect.

SMILES	Lassa entry inh	Marburg entry inh	VACV Venus inh	HCV inh	Vaccinia mCherry	HCMV inh
Cc1ccccc1NC(=O)c1cc(S(=O)(=O)c2ccccc2)ccc1Cl	u	u	-24%	-28%	x	-16
COc1ccc(/C=C/c2cc(C(F)(F)F)[nH]c(=O)n2)cc1OC	u	10%[46.1 µM]	u	-9%	u	-95*
COc1cc(S(=O)(=O)NCc2ccncc2)ccc1Br	u	u	-21%	u	-28%	-70*
CC(C)C(=O)Nc1cccc(NC(=S)NC(=O)c2ccccc2Cl)c1	-4%	u	x	u	x	-30
COc1ccccc1CCNc1ncnc2sc(C(=O)N3CCCC3)c(C)c12	x	x	-8%	x	-12%	x
Cc1ccc(CNC(=O)CN2C(=O)COc3ccc(S(=O)(=O)Nc4ccccc4)cc32)cc1	10%[46.1 µM]	x	-6%	x	-2%	27
CSc1nnc(NC(=O)c2cc(=O)c3cc(C)cc(C)c3o2)s1	5%	-2%	-4%	-11%	-3%	-20
COc1cccc(CC2(CO)CCCN(Cc3[nH]c4ccc(C)cc4c3C)C2)c1 (centres undefined)	x	x	u	u	11µM*	-12
Cn1c(CNc2nc3ccccc3n2CCN2CCCCC2)nc2ccccc21	-6%	2.8µM*	u	u	i	51
OC[C@@H]1CN(Cc2ccc(-c3ccccc3)cc2)C[C@H](n2cnc3c(NC4CCC4)ncnc32)O1	x	x	-23%	x	-21%	-88*
Cc1ccc(C(=O)CSc2nnc(CNc3ccc(C)cc3C)n2Cc2ccco2)cc1	26µM*	u	x	u	x	17
CC1CC(N(C(=O)c2ccco2)c2ccccc2)c2ccccc2N1C(=O)c1ccco1 (centres undefined)	-25%	u	x	-2%	x	32
COC(=O)C1OC2(OC1C(=O)OC)c1ccccc1-c1ccccc12 (centres undefined)	2%	7%	20%	4%	x	-36
Cc1cc(C)c2oc(C(=O)Nc3sc4c(c3C(=O)NCc3ccco3)CCC4)cc(=O)c2c1	25%[46.1 µM]	-4%[46.1 µM]	-5%	x	6%	-3
Cc1ccc(CNC(=O)c2ccc(-n3c(C)cc4c3CCCC4)cc2)cc1	u	x	-9%	x	-14%	-8
CC(=O)c1ccccc1NC(C(=O)Nc1c(C)cccc1C)C1CCCC1 (centres undefined)	x	x	x	x	x	-5
Cc1ccc2cc(CNC(C)c3cccc4ccccc34)c(N3CCC(O)CC3)nc2c1 (centres undefined)	x	x	11%	x	0%	x
Oc1cc(-c2cccnc2)cc2cccnc12	x	x	x	x	x	-94*
Oc1ccc(Nc2nc(-c3ccccc3)nc3ccccc23)cc1	u	u	u	10µM*	u	x
COCCOC(=O)c1[nH]c2c(c1C)C(=O)CC(c1ccc(OC)c(OC)c1)C2 (centres undefined)	x	x	x	10µM*	x	u
Clc1ccc(/C=C/c2nc3ccccc3[nH]2)c(Cl)c1	10µM*	u	x	u	x	-5
Oc1ccc(Nc2nc(-c3ccc(Cl)cc3)nc3ccccc23)cc1	u	u	-26%	x	-27%	-61*
CCc1cccc(C)c1NC(=O)Cn1cnc2c1c(=O)n(C)c(=O)n2C	7%[46.1 µM]	x	-5%	x	-12%	-5
CCCCCCCCCCOC(=O)Cn1c(COc2ccc(OC)cc2)[n+](C)c2ccccc21	u	3.2µM*	11µM*	u	u	x
CCOc1ccc(NC(=O)C2CCCN(S(=O)(=O)c3ccc4c(c3)C(C)(C)C(=O)N4C)C2)cc1 (centres undefined)	x	x	x	x	x	89
SMILES	Lassa entry inh	Marburg entry inh	VACV Venus inh	HCV inh	Vaccinia mCherry	HCMV inh
COC1C[C@@H](O[C@@H]2C(C)C(=O)OC(C)C(C)[C@H](OC(C)=O)C(C)C(=O)[C@@]3(CO3)CC(C)C(OC3OC(C)CC(N(C)C)[C@H]3OC(C)=O)C2C)OC(C)[C@@H]1OC(C)=O (some centres undefined)	x	x	-10%	x	-16%	x
CCOc1ccc(CN(C(=O)c2oc3cc(C)ccc3c2C)C2CCS(=O)(=O)C2)cc1 (centres undefined)	13µM*	u	x	u	x	14
COc1cccc(-c2cc(C(=O)Nc3ccc(N(C)C(C)=O)cc3)c3cc(Br)ccc3n2)c1	x	x	x	11µM*	x	-97*
N#Cc1ccc(/C=N/NC(=O)c2cc(-c3cccs3)nc3ccccc23)cc1	u	6.3µM*	u	-10%	u	-20
CCCCNC(=O)C1CCCN(S(=O)(=O)CCC)C1 (centres undefined)	u	x	-5%	x	-5%	48
O=C1NC(=S)N/C1=C/c1cccc2ccccc12	x	0%	x	-9%	x	3
CN(CCO)C(=O)c1cn(C2CCCN(Cc3cccc4ccccc34)C2)nn1 (centres undefined)	x	x	-6%	x	-6%	x
Cc1ccc(-c2csc(NC(=O)C[n+]3cc(-c4ccc(C)cc4)n4c3CCC4)n2)cc1	7%	10%	u	3.5µM*	u	-27
COc1ccc(C(=O)c2c3ccc([N+](=O)[O-])cc3[n+]([O-])n2CCCC(N)=O)cc1	x	x	u	u	u	-11
C=CCNc1nc2c(c(=O)n(C)c(=O)n2C)n1Cc1ccc(F)cc1	x	x	-27%	6.3µM*	-11%	-79*
Cc1cc(C)n2nc(C(=O)N/N=C/c3ccccc3Cl)nc2n1	-3%	u	-17%	-2%	-9%	69
Cc1cc(O)c(C(=O)/C=C/c2ccccc2)c(=O)o1	-12%	-21%	30%	-25%	1%	-92*
O=C(Nc1cccc(-c2nnc(-c3ccccc3)o2)c1)C1CC1	-17%	u	-13%	14µM*	-19%	u
COc1ccc(N(C(=O)c2snc(C(N)=O)c2N)C(C(=O)NCc2ccc(F)cc2)c2ccc(C)o2)c(OC)c1 (centres undefined)	8.9µM*	13µM*	-12%	u	-20%	u
COc1ccc(-c2csc(NC(=O)CSCC(=O)Nc3cc(C)on3)n2)c(OC)c1	1%	3%	-27%	u	-12%	-3
Cc1ccccc1NC(=S)c1ccc2ccccc2n1	x	x	x	u	x	-63*
COc1ccc(CCNC(=O)C(=O)NCC2OCCCN2S(=O)(=O)c2cc(C)ccc2C)cc1 (centres undefined)	-11%	-29%	-18%	u	-25%	-67*
Cc1ccc(S(=O)(=O)N2CCN(c3nc(N(C)c4cc(Cl)ccc4O)nc4ccccc34)CC2)cc1	x	x	-17%	x	-15%	x
Cc1ccc(NC(=O)c2cccc(Oc3ccc([N+](=O)[O-])cc3)c2)c(C(=O)O)c1	x	x	x	13%	x	49
CN(C1CCCCC1)S(=O)(=O)c1ccc2c(c1)c(=O)c(C(=O)N1CCN(c3ccccc3F)CC1)cn2C	11%[46.1 µM]	u	11%	x	-2%	12

Bioassay records deposited in PubChem by National Center for Advancing Translational Sciences (NCATS).
